Pol eta inh: qHTS for Inhibitors of Polymerase Eta | Potency, µM (highest dose often 114 µM), for inactives: at the top dose activity change, negative = inhibition, actives largely listed as inhibitors | 390,000 compounds, 1.2% hits | DNA polymerase eta (Homo sapiens), Q9Y253 | recombinant Pol eta, fluorescent DNA replication assay; also: % is scaled to controls: 0 for no effect and ±100 for the full control effect
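Pol eta (10 nM) was preincubated with compounds for 15 min at room temperature, after which fluorescent replication substrate (50 nM final) was added to start the reaction. Fluorescence was read kinetically at 0 and 10 min.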
POLB inh: qHTS Assay for Inhibitors of DNA Polymerase Beta. P06746. Pol beta primer extension/strand displacement, fluorescence kinetic. Potency, µM (titrated, usually from 114 µM), for inactives: at the top dose activity change, negative = inhibition, hits mostly inhibitors. 340,000 compounds, 1.3% hits; also: % is scaled to controls: 0 for no effect and ±100 for the full control effect
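Pol beta (10 nM) and compounds were preincubated 15 min at room temperature, then 50 nM substrate (final) started primer extension/strand displacement. Reads were taken at 0 and 10 min; concentration-response data were fitted to a four-parameter Hill equation.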
POLK inh: qHTS for Inhibitors of Polymerase Kappa; DNA polymerase kappa (Homo sapiens), Q9UBT6; purified Pol kappa, fluorescent DNA synthesis assay, 10 min; Potency, µM (highest dose often 107 µM), for the others: at the top dose activity, negative = inhibition, usual class: inhibitors; 400,000 compounds, 0.53% hits; AID 588579, 2011; also: % is scaled to controls: 0 for no effect and ±100 for the full control effect
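50 nM final substrate added after 15 min RT preincubation of 10 nM Pol kappa with compound; fluorescence read at 0 and 10 min.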
POLI inh: qHTS for Inhibitors of Polymerase Iota. AID 588590, 2011. DNA polymerase iota (Homo sapiens), Q9UNA4. Pol iota fluorescent replication assay, 10 min. 390,000 compounds, 1% hits. Potency, µM (highest dose often 115 µM), without a hit: at the highest dose activity, negative = inhibition, most hits filed as inhibitors
Target sequence (Q9UNA4 whole entry, looked up): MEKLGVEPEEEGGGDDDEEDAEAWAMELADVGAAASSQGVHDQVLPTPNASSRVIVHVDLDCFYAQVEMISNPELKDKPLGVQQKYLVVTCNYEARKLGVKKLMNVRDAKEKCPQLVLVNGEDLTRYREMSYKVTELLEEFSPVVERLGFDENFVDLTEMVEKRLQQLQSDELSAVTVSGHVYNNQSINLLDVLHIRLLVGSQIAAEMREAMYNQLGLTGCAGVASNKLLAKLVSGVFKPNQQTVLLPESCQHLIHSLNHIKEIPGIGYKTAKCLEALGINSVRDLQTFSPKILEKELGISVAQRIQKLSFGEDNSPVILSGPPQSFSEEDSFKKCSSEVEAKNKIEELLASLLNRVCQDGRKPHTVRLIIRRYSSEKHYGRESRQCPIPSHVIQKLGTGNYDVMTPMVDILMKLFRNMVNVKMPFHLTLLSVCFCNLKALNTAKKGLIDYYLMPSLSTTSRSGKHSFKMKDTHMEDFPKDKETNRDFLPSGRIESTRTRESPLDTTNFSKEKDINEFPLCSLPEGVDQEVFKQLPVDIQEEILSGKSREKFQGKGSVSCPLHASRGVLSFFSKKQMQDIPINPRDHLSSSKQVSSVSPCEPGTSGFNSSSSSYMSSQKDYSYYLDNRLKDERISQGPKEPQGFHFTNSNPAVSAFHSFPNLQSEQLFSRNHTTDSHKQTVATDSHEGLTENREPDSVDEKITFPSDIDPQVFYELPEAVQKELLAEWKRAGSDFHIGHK
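Fluorescent replication assay read twice, at 0 min and 10 min after adding 50 nM (final) substrate. Enzyme (10 nM) and compounds were first incubated 15 min at room temperature; enzyme-free buffer wells were negative controls.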
TDP1 block: qHTS Assay for Inhibitors of Tyrosyl-DNA Phosphodiesterase (TDP1); Tyrosyl-DNA phosphodiesterase 1 (Homo sapiens), Q9NUW8; recombinant TDP1, AlphaScreen DNA substrate cleavage; Potency, µM (series often up to 130 µM), for the others: top-dose activity change, negative = inhibition, most hits filed as inhibitors; 350,000 compounds, 0.28% hits; AID 485290, 2010; also: % is scaled to controls: 0 for no effect and ±100 for the full control effect; nearly all actives have a fitted effect of over 40% in size
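Recombinant E. coli-expressed Tdp1 (1 nM) preincubated with compound 15 min at RT, then 5'-biotin/3'-phosphotyrosine-FITC DNA substrate (15 nM) added for 5 min. AlphaScreen beads (10 ug/ml) added, 10 min RT; tyrosine-FITC cleavage read as signal loss.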
FEN1 inhibitor: qHTS Assay for the Inhibitors of Human Flap endonuclease 1 (FEN1) | Recombinant FEN1 flap cleavage, fluorescence, 15 min | Potency, µM (highest dose often 114 µM), without a hit: at the top dose activity change, negative = inhibition, most hits filed as inhibitors | AID 588795, 2011 | 390,000 compounds, 0.35% hits; also: % is scaled to controls: 0 for no effect and ±100 for the full control effect; nearly all actives have a fitted effect of over 65% in size
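Steps: FEN1 (10 nM) dispensed; compound added by pin tool; 15 min at room temperature; substrate added to 50 nM final; reads at 0 min and 15 min; data normalized and fitted (four-parameter Hill).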
Active calls of the source: *; ? = inconclusive; / = no result given; ! = not active in a repeat; [ ] = dose if it differs, or a comment. Sampled rows, rich in hits. Any-hit rate of the full collection: about 2.4%. Calls follow the shape of the dose curve; as a rule, active = well fitted curve in the direction sought with a large enough effect; inconclusive = small, poorly fitted or top-dose-only effect, or another doubt; inactive = no such curve, though single readings can be large; an effect the other way counts as inactive or inconclusive. Potency is read from the fitted curve at half-maximal effect.

SMILES	Pol eta inh	POLB inh	POLK inh	POLI inh	TDP1 block	FEN1 inhibitor
Cc1c(CCOC(=O)c2ccccc2)sc[n+]1Cc1ccccc1	?	-17%	-18%	17%	10%	6%
Cc1cc(C(=O)O)ccc1-n1c(C)cc(/C=C2\SC(=O)NC2=O)c1C	50µM*	?	-27%	?	-3%	12%
C#CCOCCOCCOCCNc1nc(N2CCN(C(=O)CCCCCCCCCCNC(=O)Cn3cc(C[C@@H](C)O)nn3)CC2)nc(N2CCN(C(=O)CCCCCCCCCCNC(=O)[C@@H]([C@H](C)CC)n3cc(CCCCCN)nn3)CC2)n1	89µM*	/	15%	?	11%	?
O=S(=O)(c1ccc(-c2ccon2)s1)N1CCCC1	-16%	5%	2%	45%	3%	11%
Cc1ccc(S(=O)(=O)/N=C2/NC(=O)/C(=C/c3cccnc3)S2)cc1	?	?	-8%	?	5%	5%
Cc1ccc(CNC(=O)CCc2c(C)c3ccc(O)c(C)c3oc2=O)cc1	-9%	-9%	-5%	1%	5%	-3%
C=CCn1c(SCC(=O)NC2CCCC2)nnc1-c1cccnc1	-1%	-7%	-7%	39%	2%	-4%
O=C1N/C(=N/NC(=O)c2cccc3ccccc23)S/C1=C\c1ccccc1OCc1ccccc1	22µM*	50µM*	50µM*	28µM*	10%	?
COCC(=O)N1CCC2(CC1)CN(Cc1cc(C(F)(F)F)cc(C(F)(F)F)c1)C2	/	/	-13%[60.1 µM]	/	/	/
Cc1nc2c(C(=O)N(C)Cc3ccccc3)c[nH]n2c(=O)c1Cc1ccc(Cl)cc1	-11%	?	89µM*	50µM*	4%	?
CCC(CC)C1C(C#N)=C(N)Oc2cc(C)oc(=O)c21 (stereo unspecified)	9%	-8%	-4%	-3%	2%	7%
CCOC(=O)C1=C(O)/C(=C/c2ccc(-c3ccccc3C(=O)O)o2)SC1=Nc1ccc(C)cc1	22µM*	3%	40µM*	?	6%	40µM*
Cc1ccnc(NS(=O)(=O)c2ccc(CC(C)C)cc2)c1	1%	100µM*	-3%	-22%	0%	10%
Cc1nn(CCCC(=O)NCc2ccccc2)c(=O)c2c1sc1ccccc12	/	79µM*	?	?	0%	?
CC(C)CCNC(=O)c1ccc2c(c1)NC(=O)C(CS(=O)(=O)Cc1cccc(Br)c1)N2 (stereo unspecified)	-19%	10µM*	-11%	?	7%	4%
CC(C)(C)NC(=O)c1cc(F)c(F)cc1Cl	-5%	89µM*	0%	8%	6%	4%
CCOC(=O)C1=C(O)/C(=C/c2cn(CC(=O)NCC3CCCO3)c3ccccc23)SC1=Nc1ccc(C)cc1 (stereo unspecified)	14µM*	/	-18%	?	/	-9%
O=C(Cc1ccc(Cl)cc1)c1ccc(O)cc1	1%	2%	-18%	50µM*	2%	-1%
C=CCOc1c(OC)cc(/C=N/Nc2cccc(C(=O)O)c2)c(Br)c1Br	?	50µM*	?	-16%	3%	-15%
CCn1cc(C(=O)O)c(=O)c2cc(F)c(N3CCN(C(=S)NC(=O)c4ccc(OC)cc4)CC3)cc21	-19%	36%	-11%	-7%	79µM*	-1%
COc1cc(Nc2nc3c(S(=O)(=O)c4ccc(C)c(C)c4)nnn3c3ccsc23)cc(OC)c1	-4%	2%	-1%	-2%	0%	20%
O=C(COC(=O)c1ccc(Cl)c(S(=O)(=O)N2CCCC2)c1)NCc1ccccc1	?	/	-25%	?	35µM*	-4%
CCc1nnc(N/N=C/c2ccc(O)c(OC)c2)n1N	3%	18%	-6%	8.9µM*	/	-18%
CS(=O)(=O)c1ccc2nc(NC(=O)Nc3cccc(Cl)c3)sc2c1	-9%	50µM*	-4%	?	3%	5%
C/C(=N\Nc1ccc(Cl)c(C(=O)O)c1)c1ccc(N2CCOCC2)cc1	28µM*	-8%	?	?	/	-4%
SMILES	Pol eta inh	POLB inh	POLK inh	POLI inh	TDP1 block	FEN1 inhibitor
O=C(NC1CCCCC1)c1cc2ccccc2cc1O	-12%	-8%	-1%	66%	3%	-4%
Cc1ccc(-c2cc3ncc4c(n3n2)-c2cc(Cl)ccc2OC4)cc1	-12%	5%	12%	27%	2%	-3%
CC(=O)c1ccc(N2CCN(Cc3cc(=O)n4c(-c5ccccc5)csc4n3)CC2)cc1	-17%	/	-24%	?	/	-12%
COc1ccc(CNC(=O)CN(C)S(=O)(=O)c2ccc3nc(C)sc3c2)cc1	/	24%	3%	31%	3%	4%
Cc1ccc(/C=C2/NC(=O)N(Cc3ccc(Br)cc3)C2=O)o1	-2%	2%	-8%	12%	8%	-5%
O=C(COc1ccccc1)Nc1ccccc1F	-7%	-3%	4%	20%	/	5%
Cc1cccc(C)c1NC(=O)C1CCCN1S(=O)(=O)c1ccc(-c2ccc(=O)[nH]n2)s1 (stereo unspecified)	-17%	-9%	15%	34%	5%	-5%
COc1ccc(NC(=O)CCCc2nnc3n(C(C)C)c(=O)c4sccc4n23)cc1Cl	-19%	0%	10%	18%	3%	60%
Cc1ccn2c(=O)nc(SCC(=O)OCc3ccccc3)nc2c1	50µM*	/	?	45µM*	/	-1%
CCCCC[C@H](O)/C=C/C1=C(CCCCCCC(=O)O)C(=O)CC1	25µM*	?	50µM*!	45µM*	11%	-3%
COc1cc(CNc2ccc(O)cc2)cc(Br)c1OCc1ccccc1	?	-1%	-15%	16µM*	5%	?
O=[N+]([O-])c1cccc(CNC2CCCCCC2)c1	-11%	28µM*	0%	122%	-1%	-2%
COc1cc(/C=N\NC(=O)c2ccc(-c3ccccc3)cc2)cc(Br)c1O	?	40µM*	-39%	?	-3%	?
Oc1ccccc1C1=Nc2ncnn2C(c2ccc(F)cc2)C1 (stereo unspecified)	?	32µM*	-8%	2%	-7%	-16%
COc1ccccc1CNC(=O)CC(c1ccc(C)cc1)N1Cc2ccccc2C1=O (stereo unspecified)	-20%	9%	1%	21%	6%	-1%
CCOc1ccc(S(=O)(=O)Nc2ccccc2C(=O)N2CCCC2)cc1	-10%	1%	-7%	22%	-3%	2%

High-throughput results as filed in PubChem.
